# Assay results published in the supplement of paper PMC6555819.
# What was measured:
# Experiment in all cases: PBM binding z-score (relative to random genomic background probes); higher = stronger binding; sequences stand for … in GC…GCGATTGACAGCGTAGAATGAAGG
# [1] = system: FXR:RXRa (NR concentration 270 nM, RXRa partner concentration 90 nM)
# Procedure, shortened: (§1)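 Custom Agilent 4×180K protein-binding microarrays carried double-stranded probes. Their 34-nt variable regions held direct-repeat seeds, single-nucleotide variants, half-site ablations and random human genomic background sequences. Arrays were incubated 1 h with ligand-free nuclear receptor dimers in PBS pH 7.4, 2% milk, 0.02% Triton X-100, 1 mM DTT, 0.2 mg/mL BSA and 0.4 mg/ml salmon testes DNA. Antibodies against each partner (one per run) detected binding, and scanned fluorescence was regression-normalized. Binding z-scores use random background probes as reference.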
# [2] = system: LXRa:RXRa (NR concentration 270 nM, RXRa partner concentration 90 nM)
# Procedure, shortened: as §1
# [3] = system: LXRa homodimer (NR concentration 270 nM)
# Procedure, shortened: as §1
# [4] = system: LXRb:RXRa (NR concentration 270 nM, RXRa partner concentration 90 nM)
# Procedure, shortened: as §1
# [5] = system: LXRb homodimer (NR concentration 270 nM)
# Procedure, shortened: as §1
# [6] = system: PPARa:RXRa (NR concentration 270 nM, RXRa partner concentration 90 nM)
# Procedure, shortened: as §1
# [7] = system: PPARg:RXRa (NR concentration 180 nM, RXRa partner concentration 90 nM)
# Procedure, shortened: as §1
# [8] = system: PPARg:RXRa 270nM:90nM, anti-RXR (NR concentration 270 nM, RXRa partner concentration 90 nM)
# Procedure, shortened: as §1
# [9] = system: PPARg:RXRa 30nM:10nM, anti-RXR (NR concentration 30 nM, RXRa partner concentration 10 nM)
# Procedure, shortened: as §1
# [10] = system: PPARg:RXRa 90nM:30nM, anti-RXR (NR concentration 90 nM, RXRa partner concentration 30 nM)
# Procedure, shortened: as §1
# [11] = system: PPARg:RXRa DBDmut IVT, anti-RXR (DBD mutation: RXRa K156A/R161A, NR concentration 270 nM, RXRa partner concentration 90 nM)
# Procedure, shortened: as §1
# [12] = system: PPARg:RXRa IVT, anti-PPARg (NR concentration 270 nM, RXRa partner concentration 90 nM)
# Procedure, shortened: as §1
# [13] = system: PPARg DBDmut:RXRa IVT, anti-PPARg (DBD mutation: PPARg1 K132A/R137A, NR concentration 270 nM, RXRa partner concentration 90 nM)
# Procedure, shortened: as §1
# [14] = system: PPARg DBDmut IVT, anti-PPARg (DBD mutation: PPARg1 K132A/R137A, NR concentration 270 nM)
# Procedure, shortened: as §1
# [15] = system: PPARg homodimer (NR concentration 180 nM)
# Procedure, shortened: as §1
# [16] = system: PXR:RXRa (NR concentration 270 nM, RXRa partner concentration 90 nM)
# Procedure, shortened: as §1
# [17] = system: PXR homodimer (NR concentration 270 nM)
# Procedure, shortened: as §1
# [18] = system: RARa:RXR (NR concentration 270 nM, RXRa partner concentration 90 nM)
# Procedure, shortened: as §1
# [19] = system: RARa homodimer (NR concentration 270 nM)
# Procedure, shortened: as §1
# [20] = system: RARb:RXRa (NR concentration 270 nM, RXRa partner concentration 90 nM)
# Procedure, shortened: as §1
Sequence,PBM binding z-score [1],PBM binding z-score [2],PBM binding z-score [3],PBM binding z-score [4],PBM binding z-score [5],PBM binding z-score [6],PBM binding z-score [7],PBM binding z-score [8],PBM binding z-score [9],PBM binding z-score [10],PBM binding z-score [11],PBM binding z-score [12],PBM binding z-score [13],PBM binding z-score [14],PBM binding z-score [15],PBM binding z-score [16],PBM binding z-score [17],PBM binding z-score [18],PBM binding z-score [19],PBM binding z-score [20]
GTACCAAGGTGAATAGGTCGTTGAGGAGTAGGCG,0.778,0.909,0.0544,0.533,-0.56,2.32,1.22,1.67,0.113,1.14,1.82,2.41,-0.447,-0.52,1.24,0.61,0.0954,1.74,0.334,1.99
TAGCCTAGGTCATTGGGGCAGTATAGTACGCATC,4.67,3.57,1.22,3.42,0.997,4.2,4.24,4.06,1.15,3.06,3,4.45,0.832,0.251,1.66,1.89,0.425,2.52,0.554,3.83
CTCGAAAGGTCGTGCTCAGGTGGGTATACCAAAC,5,3.41,0.337,3.41,0.396,4.5,2.17,3.18,0.828,1.96,0.456,1.65,0.375,0.179,1.84,3.14,0.555,3.84,0.327,3.9
TCAGACTGGTGAAGGTAACTCAGGTACGCAGTCG,-0.62,0.98,-0.387,0.192,-1.07,0.467,0.185,1.29,2.82,1.98,1.41,0.112,-0.324,-0.759,-0.234,0.0294,-0.386,0.305,-0.373,-0.0149
AGTCAACGTTCATCTAGGTAACGTAAGATATGCT,-0.27,-0.156,-0.154,-0.204,-0.325,0.365,0.767,0.288,0.292,0.234,0.5,1.94,0.919,0.334,0.649,-0.212,-0.489,0.244,-0.0246,0.796
AACGAAAGGTCGAGGTGAGTATAGAGAAAGGGAA,4.3,3.7,-0.0292,2.86,0.0857,4.71,3.34,3.82,1.16,2.59,0.47,2.34,0.731,0.177,1.1,2.6,0.272,3.51,0.313,4.23
CCTGCTAGGTCAATGGGCAGCTAAAGCAGCTCGC,1.94,1.62,-0.481,0.861,-0.588,2.59,2.02,3.18,0.64,2.19,3.7,3.4,-0.844,-1.02,0.228,0.352,-0.589,1.07,-0.679,3.6
ACTTACGGGTCAACGAGGCTATAGCACGCGTATA,7.11,4.24,0.0789,3.85,0.747,5.82,5.21,4.87,1.81,3.64,3.07,3.98,0.121,1.38,1.92,3.59,0.421,4.16,0.515,4.01
CGTAGTTGGTCAGGAGGTCACACACCGGATATGA,3.37,3.49,2.03,3.36,0.65,4.17,2.96,4.01,1.36,3.36,1.51,3.49,0.964,0.266,4.08,4.4,1.55,4.87,1.81,3.54
TGTCAAAGTTCAAAGGGAACGTAAGTATCCACAC,7.11,6.18,3.96,4.16,1.68,5.06,8.1,7.17,5.31,7.11,-0.458,3.95,2.37,1.56,4.11,4.92,4.8,4.2,1.6,4.93
ACTAGTTGGTCAGCTGAGGTCACAGACAATTCGG,2.95,3.29,1.84,3.27,0.184,3.71,1.72,2.16,0.454,1.43,1.59,2.68,0.63,0.453,2.49,5.14,1.43,4.65,0.482,3.48
AGTCAAAGTTCAGGACGTGGTAACGTAAAGCACG,3.46,3.57,0.963,1.49,0.114,3.12,4.28,4.75,2.07,3.71,-0.468,1.64,0.643,0.0633,1.68,2.15,0.643,1.86,0.703,4.15
TCATATACGTAATACAGGTGAAAGTCGGCATCTA,1.21,1.13,0.327,1.26,0.782,1.75,1.26,2.79,3.96,3.36,2.77,1.63,0.572,1.29,1.17,0.689,0.477,0.982,1,0.727
CCTACTTGGCCAAAAAGGTCATTGATGCCGATAA,4.39,4.79,3.93,4.61,1.27,4.7,1.74,3.04,0.755,1.87,1.07,1.98,0.866,0.465,4.5,4.93,2.68,5.78,3.1,3.99
